# In PubChem BioAssay (NCI):
# About 83,000 compounds went through this panel and 20% of them were active in at least one assay; those are over-represented in the sample as a whole.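 Negative percent growth values reflect cell death: -40 means 40% of the cells present at the start died, and -100 means all died.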 Activity calls are given as the source filed them. The calls were made as follows: active = growth percent below 10; inactive = the rest.
# Test system: MOLT-4 leukemia
# Test: NCI-60 one-dose screen, 48 h (100 = growth as untreated, 0 = no growth, -100 = all killed)
# Settings: 10 µM unless noted
row,Compound,growth
1,OCCn1cc(-c2nc3ccc4[nH]ncc4c3c3c2CCCC3)cn1,31.2% (inactive)
2,O=C1Nc2cc(-c3ccc(NS(=O)(=O)c4ccc([N+](=O)[O-])cc4)cc3)ccc2/C1=C/c1ccc[nH]1,15.8% (inactive)
3,O=C(Cn1c(-c2ccccc2)nc2ccccc21)N=Nc1c(O)[nH]c2ccc(Br)cc12,20.8% (inactive)
4,Cc1nc2sccn2c1-c1nnc(SCc2ccccc2)o1,88.1% (inactive)
5,CCC1(OC(=O)c2ccccc2SSCCOC(=O)CCCCC2SCC3NC(=O)NC32)C(=O)OCc2c1cc1n(c2=O)Cc2cc3ccccc3nc2-1 (stereo not drawn),21.8% (inactive)
6,C=CC(=O)Nc1ccc(C(=O)/C=C/c2ccc(N(C)C)cc2)c(O)c1,7.05% (active)
7,COc1ccc(C(=O)c2cc(C(C)=O)c3c(C)cc(C)cn23)cc1,82.3% (inactive)
8,Cc1ccc(S(=O)(=O)N(CCn2ccnc2[N+](=O)[O-])CCn2ccnc2[N+](=O)[O-])cc1,99.8% (inactive)
9,Cc1ccc(S(=O)(=O)Nc2ccc(-c3ccc4c(c3)NC(=O)/C4=C\c3ccc[nH]3)cc2)cc1,68.1% (inactive)
10,COc1ccc2c(c1)C(=O)N(C)C2C1c2c(cc3c(c2OC)OCO3)CCN1C (stereo not drawn),46.4% (inactive)
11,Cc1ccc(C2CC(c3ccc(NC(=O)Nc4ccccc4)cc3)=NN2c2ccc(S(N)(=O)=O)cc2)cc1 (stereo not drawn),-27.8% (active)
12,COC(=O)c1cc(C(=O)C(Br)Br)n2c1ccc1c3ccccc3ccc12,22.9% (inactive)
13,COc1ccc2c(c1)N=c1c-2cc2c(O)[nH]c(=S)n2c1=O,35.1% (inactive)
14,O=Cc1cncc(-c2ccc3ncnc(N4CCc5cc(F)c(Cl)cc54)c3c2)c1,-30.6% (active)
15,CC1=C(C(=O)OC(C)C)C(c2ccc(O)cc2)NC(=O)N1 (stereo not drawn),97.8% (inactive)
16,COC(=O)CSC1=C(C)C(=O)C(OC)=C(OC)C1=O,17.5% (inactive)
17,O=C1Nc2ccccc2/C1=C/C(=O)c1cc2ccccc2oc1=O,41% (inactive)
18,COC(=O)c1ccc(-c2c(-c3ccccc3)c(F)c3oc(C(=O)OC)c(N)c3c2-c2ccccc2)cc1,66.5% (inactive)
19,COc1cc(-c2ccc3ncnc(N4CCc5ccc(Cl)cc54)c3c2)cnc1Cl,6.74% (active)

row,Compound,growth
1,Oc1cncc(-c2ccc3ncnc(N4CCc5cc(F)c(Cl)cc54)c3c2)c1,57.6% (inactive)
2,Nc1cc(-c2c[nH]c3ccc(F)cc23)nc2cc(-c3c[nH]c4ccccc34)nn12,-9.73% (active)
3,C/C(=N\Nc1ccc(S(N)(=O)=O)cc1)c1cnn(-c2cc(=O)[nH]c3ccc(Br)cc23)c1C,18.5% (inactive)
4,O=C(Cn1c(-c2ccccc2)nc2ccccc21)N=Nc1c(O)[nH]c2ccc(Cl)cc12,27.4% (inactive)
5,COC(=O)c1c(C(=O)OC)c2ccc3c4ccccc4ccc3n2c1C(=O)OC,114% (inactive)
6,COc1sc(/C=N/NC(=O)c2[nH]c3ccc(Br)cc3c2-c2ccccc2)cc1Br,-2.1% (active)
7,O=C(NNC(=O)c1ccc(OCc2nc3ccc(Cl)cc3[nH]2)cc1)Nc1ccc(Cl)c(Cl)c1,94% (inactive)
8,COc1ccc(NC(=O)CSc2nnc(-c3ccc(-c4nc5ccc(Cl)cc5[nH]4)cc3)o2)cc1,37.5% (inactive)
9,O=C1Nc2ccc(F)cc2/C1=C/C(=O)c1cc2ccccc2oc1=O,65% (inactive)
10,Cn1cc(-c2cc(N)n3nc(-c4c[nH]c5ccccc45)cc3n2)c2ccccc21,9.25% (active)
11,COc1nc(N)ncc1-c1ccc2ncnc(N3CCc4cc(F)c(Cl)cc43)c2c1,62.9% (inactive)
12,CN1CCN(C(=O)Oc2cc3c(c4ccccc24)[C@H](CCl)CN3C(=O)c2cc3cc(OCCCN4CCC4)ccc3[nH]2)[C@@H]2CSSC[C@H]21,-9.2% (active)
13,COc1ccc2[nH]cc(-c3cc4nc(-c5cn(C)c6ncccc56)cc(N)n4n3)c2c1,-9.04% (active)
14,COc1ccc(N=Nc2c(N)nn3c(-c4ccc(OC)c(OC)c4)ccnc23)cc1,100% (inactive)
15,Cc1ccc2nc(NC(=O)Nc3cccc(Cl)c3)sc2c1,82.9% (inactive)
16,COc1ccc(Nc2ncnc3sc4c(c23)CCN(Cc2ccccc2)C4)cc1,62.4% (inactive)
17,O=C1/C(=C/C=C/c2ccco2)SC(=S)N1CC(=S)C1C=CS(=O)(=O)C1 (stereo not drawn),68.8% (inactive)
18,CC1=C(C(=O)OCc2ccccc2)C(c2cccc3ccccc23)n2c(nc3ccccc32)N1 (stereo not drawn),32.3% (inactive)
19,CN(C)c1nc(NCCNS(=O)(=O)c2ccc(C(=O)/C=C/c3ccccc3)cc2)nc(N2CCOCC2)n1,13.9% (inactive)
